Data: PubChem BioAssay (EPA / NIEHS)
Some compounds were tested as several samples or in several runs, with calls that do not always agree. Activity calls are given as the source filed them. Rule for the calls: active = hit-call score of the fitted dose curve at least 0.9, where 1 is the maximum; inactive = score below 0.9.

Columns and labels:
[1] = read-out: Plasminogen activator inhibitor-1 (PAI1), SERPINE1 (gene 5054); assay: BSK_MyoF_PAI1: BioMAP Diversity Plus: MyoF Assay for Plasminogen activator inhibitor-1 (PAI1) Biomarker Activity (AID 2284256); conditions: primary human lung fibroblasts
In short: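 ELISA read-out of PAI-1 from primary human lung fibroblast cultures 24 h after dosing; gain-of-signal fit versus DMSO control.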

[2] = read-out: Interleukin-8 (IL8), CXCL8 (gene 3576); assay: BSK_MyoF_IL8: BioMAP Diversity Plus: MyoF Assay for Interleukin-8 (IL8) Biomarker Activity (AID 2284261); conditions: primary human lung fibroblasts
In short: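 ELISA read-out of IL-8 from primary human lung fibroblasts, 24 h post-dose; positive-direction curve fitting relative to DMSO vehicle baseline.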

Decorin, DCN (gene 1634) = assay: BSK_MyoF_Decorin: BioMAP Diversity Plus: MyoF Assay for Decorin Biomarker Activity (AID 2284265); conditions: primary human lung fibroblasts
In short: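 Human lung fibroblasts in the MyoF system were exposed to compound for 24 h, after which decorin was quantified by ELISA. Activity was fitted in the positive direction relative to DMSO negative control.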

[3] = BSK_MyoF_SRB: Viability Assessment in the BioMAP Diversity Plus: MyoF Assay (AID 2284267); conditions: primary human lung fibroblasts;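 note: total protein by SRB absorbance in parallel cultures as cytotoxicity measure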
In short: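 Cytotoxicity read-out: after 10% TCA fixation, parallel human lung fibroblast cultures were stained with 0.1% SRB at 24 h post-dosing and read at 560 nm; DMSO served as baseline.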

[4] = read-out: Matrix Metallopeptidase 1 (MMP1), MMP1 (gene 4312); assay: BSK_MyoF_MMP1: BioMAP Diversity Plus: MyoF Assay for Matrix Metallopeptidase 1 (MMP1) Biomarker Activity (AID 2284268); conditions: primary human lung fibroblasts
In short: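 ELISA readout of MMP1 in primary human lung fibroblast cultures, 24 h post-dosing. Gain of signal versus DMSO vehicle control defines activity. Parallel SRB staining (0.1% after 10% TCA fixation, 560 nm) flags overt cytotoxicity.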

[5] = read-out: TIMP metallopeptidase inhibitor 1 (TIMP1), TIMP1 (gene 7076); assay: BSK_MyoF_TIMP1: BioMAP Diversity Plus: MyoF Assay for TIMP metallopeptidase inhibitor 1 (TIMP1) Biomarker Activity (AID 2284269); conditions: primary human lung fibroblasts
In short: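 Primary human lung fibroblasts, MyoF multiplex system; chemical exposure 24 h; TIMP-1 by ELISA; positive fitting direction vs DMSO control.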

[6] = read-out: Interferon-inducible T-cell alpha chemoattractant (ITAC), CXCL11 (gene 6373); assay: BSK_hDFCGF_ITAC: BioMAP Diversity Plus: hDFCGF Assay for Interferon-inducible T-cell alpha chemoattractant (ITAC) Biomarker Activity (AID 2284251); conditions: primary human foreskin fibroblasts
In short: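 Measured by ELISA, the chemokine level serves as the endpoint in human skin fibroblast primary cultures 24 h after compound addition. Increases relative to DMSO-treated wells define activity.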

[7] = read-out: Plasminogen activator inhibitor-1 (PAI1), SERPINE1 (gene 5054); assay: BSK_KF3CT_PAI1: BioMAP Diversity Plus: KF3CT Assay for Plasminogen activator inhibitor-1 (PAI1) Biomarker Activity (AID 2284252); conditions: primary human keratinocytes with fibroblasts
In short: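 PAI-1 levels quantified by ELISA after 24 h compound exposure of primary human skin keratinocytes co-cultured with fibroblasts. Activity is the gain relative to DMSO; cytotoxicity tracked in parallel cultures via SRB staining.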

[8] = read-out: Interleukin-8 (IL8), CXCL8 (gene 3576); assay: BSK_KF3CT_IL8: BioMAP Diversity Plus: KF3CT Assay for Interleukin-8 (IL8) Biomarker Activity (AID 2284254); conditions: primary human keratinocytes with fibroblasts
In short: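 Human primary keratinocyte plus foreskin fibroblast co-culture dosed with test chemicals; IL-8 measured by ELISA 24 h after dosing. Activity fitted in the positive direction relative to DMSO negative control.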

[9] = read-out: Monocyte Chemoattractant Protein-1 (MCP1), CCL2 (gene 6347); assay: BSK_IMphg_MCP1: BioMAP Diversity Plus: IMphg Assay for Monocyte Chemoattractant Protein-1 (MCP1) Biomarker Activity (AID 2284253); conditions: primary human endothelial cells with macrophages
In short: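 ELISA readout of MCP-1 at 24 hours in IMphg co-cultures of venular endothelial cells and macrophages, normalised to DMSO; parallel cultures stained with sulforhodamine B for overt cytotoxicity.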

[10] = read-out: Macrophage Inflammatory Protein-1 Alpha (MIP1a), CCL3 (gene 6348); assay: BSK_IMphg_MIP1a: BioMAP Diversity Plus: IMphg Assay for Macrophage Inflammatory Protein-1 Alpha (MIP1a) Biomarker Activity (AID 2284255); conditions: primary human endothelial cells with macrophages
In short: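 MIP-1a protein levels were quantified by ELISA after 24 h treatment of human endothelial cell–macrophage co-cultures, compared with DMSO. Parallel cultures were fixed with TCA and stained with 0.1% SRB to gauge overt cytotoxicity.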

CD69, CD69 (gene 969) = assay: BSK_IMphg_CD69: BioMAP Diversity Plus: IMphg Assay for CD69 Biomarker Activity (AID 2284257); conditions: primary human endothelial cells with macrophages
In short: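 Readout is ELISA for CD69 in primary human venular endothelial cell/macrophage co-culture, taken at 24 h post-dosing. SRB staining of parallel cultures gauged overt cytotoxicity; signal increase versus DMSO defined activity.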

[11] = read-out: Eotaxin 3, CCL26 (gene 10344); assay: BSK_BF4T_Eotaxin3: BioMAP Diversity Plus: BF4T Assay for Eotaxin 3 Biomarker Activity (AID 2284258); conditions: primary human bronchial epithelial cells with fibroblasts
In short: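 ELISA measurement of Eotaxin-3 after 24 h chemical exposure in a bronchial epithelial/dermal fibroblast co-culture, with DMSO as baseline. Parallel SRB staining (0.1% SRB after 10% TCA fixation, 560 nm) flagged overt cytotoxicity.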

[12] = read-out: Monocyte Chemoattractant Protein-1 (MCP1), CCL2 (gene 6347); assay: BSK_BF4T_MCP1: BioMAP Diversity Plus: BF4T Assay for Monocyte Chemoattractant Protein-1 (MCP1) Biomarker Activity (AID 2284259); conditions: primary human bronchial epithelial cells with fibroblasts
In short: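 MCP-1 ELISA readout taken 24 h after dosing in the BF4T system (bronchial epithelial cells plus dermal fibroblasts). Parallel SRB total-protein staining flagged cytotoxicity; DMSO served as baseline, positive fitting direction.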

[13] = read-out: Intercellular Adhesion Molecule 1 (ICAM1), ICAM1 (gene 3383); assay: BSK_BF4T_ICAM1: BioMAP Diversity Plus: BF4T Assay for Intercellular Adhesion Molecule 1 (ICAM1) Biomarker Activity (AID 2284260); conditions: primary human bronchial epithelial cells with fibroblasts
In short: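 ICAM-1 levels measured by ELISA after 24 h chemical treatment of bronchial epithelial cell/dermal fibroblast co-cultures, read against DMSO baseline. Overt cytotoxicity checked in parallel cultures by sulforhodamine B staining.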

CD90, THY1 (gene 7070) = assay: BSK_BF4T_CD90: BioMAP Diversity Plus: BF4T Assay for CD90 Biomarker Activity (AID 2284262); conditions: primary human bronchial epithelial cells with fibroblasts
In short: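 CD90 levels by ELISA after 24 h treatment of human bronchial epithelial cell/dermal fibroblast cultures, analysed versus DMSO. Overt cytotoxicity checked in parallel cultures by sulforhodamine B staining.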

[14] = read-out: Interleukin-8 (IL8), CXCL8 (gene 3576); assay: BSK_BF4T_IL8: BioMAP Diversity Plus: BF4T Assay for Interleukin-8 (IL8) Biomarker Activity (AID 2284263); conditions: primary human bronchial epithelial cells with fibroblasts
In short: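 Human bronchial epithelial cells with dermal fibroblasts co-culture; IL-8 measured by ELISA 24 hours after dosing, fitted vs DMSO. Cytotoxicity tracked in parallel cultures by SRB total-protein staining.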

[15] = read-out: Interleukin-1 alpha (IL1a), IL1A (gene 3552); assay: BSK_BF4T_IL1a: BioMAP Diversity Plus: BF4T Assay for Interleukin-1 alpha (IL1a) Biomarker Activity (AID 2284264); conditions: primary human bronchial epithelial cells with fibroblasts
In short: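 ELISA read-out of IL-1α from bronchial epithelial cell/dermal fibroblast co-cultures 24 h after compound addition. Increases scored against DMSO negative control. Cytotoxicity monitored by sulforhodamine B staining of parallel cultures.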

KRT18 (gene 3875) = assay: BSK_BF4T_Keratin818: BioMAP Diversity Plus: BF4T Assay for Keratin 818 Biomarker Activity (AID 2284266); conditions: primary human bronchial epithelial cells with fibroblasts
In short: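 Keratin 8/18 levels quantified by ELISA after 24 h chemical treatment of bronchial epithelial cell/dermal fibroblast co-cultures, fitted in positive direction relative to DMSO. Parallel SRB staining tracks overt cytotoxicity.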

[16] = read-out: Matrix Metallopeptidase 1 (MMP1), MMP1 (gene 4312); assay: BSK_BF4T_MMP1: BioMAP Diversity Plus: BF4T Assay for Matrix Metallopeptidase 1 (MMP1) Biomarker Activity (AID 2284270); conditions: primary human bronchial epithelial cells with fibroblasts
In short: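 MMP-1 quantified by ELISA in primary human bronchial epithelial/dermal fibroblast co-cultures, 24 hours post-dosing, with DMSO as baseline; parallel sulforhodamine B staining (560 nm) tracks overt cytotoxicity.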

Measured: AC50

COP(=S)(OC)Oc1c(Cl)cc(C)cc1Cl
inactive: [1] | [2] | Decorin, DCN (gene 1634) | [3] | [4] | [5]

O=C(OC1CCCCC1)c1ccccc1C(=O)OC1CCCCC1
active: [1] 20.9 µM | [2] 5.72 µM | [3] 13.3 µM | [4] 5.69 µM | [5] 25.7 µM
inactive: Decorin, DCN (gene 1634)

COC(=O)Cc1ccccc1
inactive: [6] | [7] | [8]

O=C(O)CCC(F)(C(F)(F)F)C(F)(F)F
inactive: [6] | [7] | [9] | [8] | [10] | [1] | CD69, CD69 (gene 969) | [11] | [12] | [13] | [2] | CD90, THY1 (gene 7070) | [14] | [15] | Decorin, DCN (gene 1634) | KRT18 (gene 3875) | [3] | [4] | [5] | [16]
active: [6] 5.95 µM

CCOP(=S)(OCC)Oc1ccc(S(C)=O)cc1 (configuration not stated)
inactive: [1] | [2] | Decorin, DCN (gene 1634) | [3] | [4] | [5]

COC(=O)c1sccc1S(=O)(=O)NC(=O)Nc1nc(C)nc(OC)n1
inactive: [1] | [2] | Decorin, DCN (gene 1634) | [3] | [4] | [5]

CCSC(C)CC1CC(=O)C(C(CC)=NOC/C=C/Cl)=C(O)C1 (configuration not stated)
inactive: [1] | [2] | Decorin, DCN (gene 1634) | [3] | [4] | [5]

OCc1ccco1
inactive: [1] | [2] | Decorin, DCN (gene 1634) | [3] | [4] | [5]

CCCCCCCCC(=O)NCc1ccc(O)c(OC)c1
inactive: [1] | [2] | Decorin, DCN (gene 1634) | [3] | [4] | [5]

Nc1cccc2ccccc12
active: [2] 11.4 µM | [4] 20 µM
inactive: [1] | Decorin, DCN (gene 1634) | [3] | [5]
